# Screening results (PubChem)
# Many of the other results were omitted from the sample, so hits are more common in it than they were.
# IL-1B inflam inh: inhibitors of inflammasome signaling (IL-1 beta secretion); THP-1 LPS/ATP IL-1B secretion, AlphaLISA, 16 h; hits give low values; activity change, % at 57.5 µM; actives 4.7% (n = 360,000); in the data active = activity change below about -50%; inconclusive = mostly about -30% to -49%
#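 THP-1 cells pretreated 1 hr with compounds (up to 57.5 uM final), then stimulated with LPS (250 ng/mL final) plus ATP (1.25 mM final); secreted IL-1B measured by AlphaLISA after 16 hr, decreased signal indicating inhibition.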
# HT1080-NT tox: kills 2HG-producing HT-1080-NT fibrosarcoma cells | HT-1080-NT fibrosarcoma viability, CellTiter-Glo ATP luminescence, 48 h | actives 1.6% (n = 360,000) | Potency, µM (top dose mostly 46.1 µM), hits mostly cytotoxic;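 note: NT is the 2HG producing partner of a matched IDH1 knockdown line; nearly all actives have a fitted effect of over 55% in size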
#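 Fibrosarcoma NT cells, 750 per well in 5% FBS RPMI, were exposed to compound for 48 hours. Viability: CellTiter-Glo luminescence.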
# DT40 TDP1 no CPT: qHTS for Inhibitors of human tyrosyl-DNA phosphodiesterase 1 (TDP1): qHTS in cells in absence of CPT; Potency, µM (highest dose often 46.2 µM), usual class: inhibitors; AID 686978, 2013; DT40 Tdp1-/- hTDP1 cells, no CPT, ATP luminescence, 48 h; actives 15% (n = 420,000); note: nearly all actives have a fitted effect of over 55% in size
#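 Luminescent ATP content (CellTiter-Glo) served as the growth readout. Knockout chicken DT40 cells expressing human TDP1 were exposed to compounds without camptothecin for a minimum 48 hr at 37 °C.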
# TDP1 cell CPT: growth inhibition of DT40 Tdp1-/-;hTDP1 cells with camptothecin (screen for TDP1 inhibitors); actives 12% (n = 420,000); AID 686979; chicken DT40 Tdp1-/-;hTDP1 cells + 20 nM CPT, ATP luminescence, 48 h; Potency, µM (titrated, usually from 46.2 µM), hits mostly inhibitors; note: nearly all actives have a fitted effect of over 55% in size
#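 Cell growth measured by CellTiter-Glo luminescence after a minimum 48 h, 37 C compound exposure with 20 nM CPT in Tdp1-knockout DT40 cells stably expressing hTDP1, seeded 400/well; qHTS titration format.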
# ALOX12 inh: blocks human arachidonate 12S-lipoxygenase | actives 1.1% (n = 580,000) | P18054 | Potency, µM (highest dose often 108 µM), hits mostly inhibitors | purified 12hLO, xylenol orange hydroperoxide absorbance
#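 Hydroperoxide product was detected by ferrous iron/xylenol orange as the 573 to 405 nm absorbance ratio. Arachidonic acid at 40 uM (final) was turned over for 30 min at room temperature by 150 nM human 12hLO, pH 7.0 Hepes buffer, after 15 min compound preincubation.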
# HT1080 IDH1KD tx: kills HT-1080 cells with IDH1 knockdown; actives 2% (n = 360,000); Potency, µM (series often up to 46.1 µM), hits mostly cytotoxic; HT-1080 IDH1 knockdown viability, ATP luminescence, 48 h; AID 686971
#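 After a 2 h attachment period, IDH1KD HT-1080 cells took pin-transferred compound for 48 h at 37 °C; ATP-based luminescence after 10 min room-temperature reagent incubation reported viability.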
# Numbers stand for hits; 0 = inactive; ? = inconclusive; - = not tested or not shown; [ ] = dose if it differs, or a comment. Unless noted, calls come from the whole dose curve; as a rule, active = well fitted curve in the direction sought with a large enough effect; inconclusive = small, poorly fitted or top-dose-only effect, or another doubt; inactive = no such curve, though single readings can be large; an effect the other way counts as inactive or inconclusive.
SMILES,IL-1B inflam inh,HT1080-NT tox,DT40 TDP1 no CPT,TDP1 cell CPT,ALOX12 inh,HT1080 IDH1KD tx
Cc1c(C=O)c2ccccc2n1CC(=O)NC(C)c1ccccc1 (configuration not stated),0,0,23.1µM,?,0,0
CC(Nc1nc(N2CCCCC2)nc2ccccc12)c1ccccc1 (configuration not stated),?,?,23µM,?,?,?
Cc1ccc(N(Cc2ccccc2)C(=O)c2cccc(S(=O)(=O)N3CC(C)OC(C)C3)c2)cc1 (configuration not stated),0,0,16.4µM,20.6µM,0,0
Cc1[nH][nH]c(=O)c1C(c1c(C)[nH][nH]c1=O)c1cn(C)c2ccccc12,-,0,?,0,?,0
Cc1cc(C)c(CNC(=O)c2cc(-c3cnn(C)c3C)cc3c2OCCN3C)c(=O)[nH]1,-,-,-,-,0,-
CCCc1nc(SCC(=O)Nc2nnc(SCC)s2)c2c(=O)n(C)c(=O)n(C)c2n1,0,0,2.9µM,4.1µM,0,0
COC[C@@H]1CN(C(=O)c2ccnc(C)c2)C[C@H]1C(N)=O,-,-,-,-,0,-
CC(C)OCc1cc(CN2CCN(c3ccccc3)CC2)c(O)c2ncccc12,-,-,3.3µM,4.6µM,?,-
CC(C)CCOC(=O)/C(=C/c1ccco1)NC(=O)/C=C/c1ccccc1,0,0,0,0,39.8µM,0
COc1ccc(/C=C2\C(=O)N(Cc3ccc(F)cc3)CC(=O)N2Cc2ccccc2)cc1,0,0,26µM,23µM,0,0
CC(=O)/C(C#N)=C1\NC(=O)C(Cc2ccc(C)c(Cl)c2)S1 (configuration not stated),0,0,2.1µM,10µM,?,?
CC(C)(C)c1csc(NNC(=O)c2ccc(Br)cc2)n1,0,?,?,?,0,9.2µM
O=C(Cc1ccc(Cl)c(Cl)c1)NNC(=S)NCC1CCCO1 (configuration not stated),0,0,0,0,0,0
O=C(CNC(=O)c1ccccc1Cl)OCc1cc(=O)n2nc(C3CC3)sc2n1,-,-,0,0,0,-
CC1(C)CC(C(CCN(Cc2ccccc2)C(=O)c2ccco2)c2ccc(F)cc2)CCO1 (configuration not stated),-52,?,?,?,?,?
COc1ccc(O)c(-c2cc(-c3cccs3)[nH]n2)c1,0,?,?,14.6µM,?,?
COc1cc(-c2nc(S(=O)(=O)c3ccc(Br)cc3)c(N3CCOCC3)o2)cc(OC)c1OC,-,-,8.2µM,12µM,?,-
Cn1cnnc1SCC(=O)NCc1ccccc1,0,0,0,0,0,0
COCCNC(=O)c1cc(S(=O)(=O)N2CCC3(CC2)OCCO3)ccc1F,0,0,0,0,0,0
CCN1c2cc(C(=O)Nc3ccccc3)ccc2C(=O)N2CCCCCC21 (configuration not stated),-,-,-,-,0,-
COc1ccc(-n2nc3n(c2=O)CCN(Cc2cccn2C)C3)cc1,-,-,-,-,0[6.33 µM],-
CC(C)c1cccc(-c2ccc3c(c2)S(=O)(=O)c2cccc(C(=O)NCc4ccccc4Cl)c2C3=O)c1,0,0,6.5µM,2.6µM,-,0
O=C(c1ccc2c(c1)OCO2)N1CCN2C(=O)N(Cc3ccccc3)C[C@H]2C1,-,-,-,-,0,-
CC(=O)Nc1ccc(OCC(=O)NC(C)c2ccccc2)nc1 (configuration not stated),-,-,-,-,0,-
O=C(CCl)Nc1ncc(S(=O)(=O)c2ccc([N+](=O)[O-])cc2)s1,?,?,16µM,29µM,?,0
COc1cc(OC)c(OC)cc1/C=C1\SC(N2CCCCC2)=NC1=O,0,0,?,0,0,0
CCSc1nnc(NC(=O)CSc2nc(CC)nc3c2c(=O)n(C)c(=O)n3C)s1,0,0,15µM,16µM,0,0
CCCCCCCCCCCCCCCCN(C)C,-,-,-,-,0,-
CCN(CC)CCNC(=O)C(=O)Nc1ccc2cc[nH]c2c1,-,-,-,-,0,-
COc1ccccc1C(CNC(=O)c1oc2ccccc2c1C)N1CCCC1 (configuration not stated),0,0,23µM,?,0,0
